# Mtb MenB inh = M. tuberculosis MenB inhibitors, primary screen, biochemical, absorbance; MenB enzyme assay, absorbance read-out; inhibition, % (concentration not given with the values); 0.43% of 100,000 active; in the data active = inhibition above about 21%, passing the limit was not always enough
# Polio RdRp inh = poliovirus RdRp elongation inhibitors, primary screen, biochemical, fluorescence polarization, total intensity; 0.66% of 150,000 active; % elongation, % (compound at 16.7 µg/mL); poliovirus polymerase elongation; stronger effect = lower value; Genome polyprotein (Poliovirus type 1 (strain Mahoney)), P03300; AID 588519, 2011; in the data active = % elongation below about 90%
# MbtI inh = MbtI salicylate synthase inhibitors, primary screen, biochemical, fluorescence intensity; inhibition, % (test concentration not listed); purified MbtI enzyme, fluorescence intensity read-out; AID 493033, 2011; P9WFX0; 0.89% of 100,000 active; in the data active = inhibition mostly above about 56%, no sharp cut-off; inactive = mostly below about 77%
# Target sequence (P9WFX0 whole entry, looked up): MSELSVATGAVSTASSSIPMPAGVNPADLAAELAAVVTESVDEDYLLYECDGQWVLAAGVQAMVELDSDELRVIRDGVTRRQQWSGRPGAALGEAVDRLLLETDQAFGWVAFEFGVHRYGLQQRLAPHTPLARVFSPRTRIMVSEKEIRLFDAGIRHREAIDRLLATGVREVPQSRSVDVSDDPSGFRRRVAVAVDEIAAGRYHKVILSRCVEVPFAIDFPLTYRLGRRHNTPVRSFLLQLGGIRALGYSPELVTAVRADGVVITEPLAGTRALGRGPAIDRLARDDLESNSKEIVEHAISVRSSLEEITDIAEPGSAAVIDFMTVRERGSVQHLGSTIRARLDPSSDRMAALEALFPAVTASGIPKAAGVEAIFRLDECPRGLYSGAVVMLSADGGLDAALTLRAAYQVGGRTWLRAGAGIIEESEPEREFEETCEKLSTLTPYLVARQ
# * = called active by the depositor; · = not tested or not shown. The list is not random: actives were taken first. Their share in the collection is about 1.4%.
SMILES,Mtb MenB inh,Polio RdRp inh,MbtI inh
CCN(Cc1cc2ccc(C)cc2[nH]c1=O)C(=O)C1CCCCC1,-30,104,91
NS(=O)(=O)c1ccc(N2CCOCC2)c(C(=O)O)c1,-24,102,0
Nc1ccccc1C(=O)CSc1ccccn1,-65,101,58
CC1(O)CC(=O)N(c2ccccc2)O1 (stereo not given),·,·,4
CN/N=C/c1c(O)ccc2ccccc12,-36,104,32
O=C(CCN1CCOCC1)c1ccc(Br)cc1,3,99,·
Cc1ccc(Cl)cc1NC(=O)N1CCC(CN2CCOCC2)CC1,-19,102,-7
C=C1c2ccccc2NC(=O)N1c1ccccc1,-18,97,-3
O=c1cc(O)c2ccccc2[nH]1,-155,101,55
Cc1ccc(C)c(NC(=S)N(C)C)c1,-3,99,1
CCOC(=O)c1c(N)sc(SC#N)c1-c1ccccc1,-10,97,32
C1=C(c2ccccc2)CC(c2ccccc2)=C1,0,102,115
Cc1cccc(NC(=S)Nn2c(O)c(C)sc2=S)c1,-67,99,93*
CC(=O)n1c2ccccc2c2nc(N)sc21,-8,81*,52
COc1cc(OC)cc(C(=O)Nc2cc(NC(=O)c3ccco3)ccc2OC)c1,48*,99,9
CSc1[nH]c(=O)[nH]c(=O)c1C#N,-11,101,0
S=c1[nH]c2ccccc2n1-c1ccccc1,-30,78*,92*
Nc1nnc(SCC(=O)n2c3ccccc3c3ccccc32)s1,·,·,-13
Cc1nnc(NCc2ccc(F)cc2)c2c1nnn2Cc1ccc(F)cc1,15,104,-8
COc1ccccc1C1/C(=C(\O)c2cc(C)ccc2C)C(=O)C(=O)N1CCCN(C)C (stereo not given),10,101,-15
O=c1/c(=C/c2ccc(Br)cc2)sc2nncn12,33*,97,15
COc1ccc2nc(C(=O)O)sc2c1,0,86*,·
COc1ccc(C(=O)Nc2ccc(N3CCN(c4ncccc4C(F)(F)F)CC3)nc2)cc1,12,102,-3
N=C(N)SCCS(=O)(=O)c1ccccc1,21,102,15
Clc1cccc(N2CCN(c3nnc4n3CCCCC4)CC2)c1,13,102,0
SMILES,Mtb MenB inh,Polio RdRp inh,MbtI inh
O=S(=O)(c1cccs1)N1CCCCCC1,·,·,13
CC1(C)C=C(O)C(C2(O)C(=O)c3ccccc3C2=O)C(=O)C1 (stereo not given),-28,19*,·
OCCN/N=C/c1ccc(Br)cc1,-34,102,12
CCc1cccc(NC(=O)C2COc3ccccc3O2)c1 (stereo not given),-5,102,8
COc1ccc(C(=O)COC(=O)c2c3c(nc4ccccc24)CCN(C)C3)cc1,-17,104,8
CCNc1nc(Cl)nc(NCC)n1,·,101,-3
CN(C)S(=O)(=O)c1ccc(N2CCC(C(=O)O)CC2)cc1,2,99,0
Cc1c(C(=O)CSc2nnc(CN3CCOCC3)n2C)c2ccccc2n1C,-44,104,-11
Cc1nn(C(C)CN)c(C)c1C (stereo not given),34*,101,-3
CC(=O)Oc1ccc(-c2ccc(C(=O)O)cc2)cc1Cl,·,100,85*
CCc1c(C)sc(NC(=O)c2cc(-c3ccccc3)on2)c1C#N,-11,83*,·
Cc1ccc(S(=O)(=O)N2CCN(Cn3nc(C)sc3=S)CC2)c(C)c1,15,106,68*
COc1cccc(N2C(=O)CC(n3nc(Nc4cccc(C)c4)sc3=S)C2=O)c1 (stereo not given),0,101,99*
O=C(NC1CCCCC1)c1ccc(Cl)cc1,-38,103,-8
CNC(=O)Nc1ccc(Cl)cc1,2,105,15
Cc1ccc2o/c(=N\O)c(C(N)=O)cc2c1,-12,100,100*
S=C1NC2=C(CCCC2)C2(CCCCC2)N1,0,101,-17
COc1cccc(-c2csc(-c3c(N)c(C(=O)c4ccc5c(c4)OCO5)n4ccccc34)n2)c1,·,76*,·
Cc1ccc(-c2cc(-c3ccccc3)c(C#N)c(SCC(O)CS(=O)(=O)Cc3ccccc3)n2)cc1 (stereo not given),·,94,·
CSc1ccccc1NC(=O)c1noc2c1CC(C(C)(C)C)CC2 (stereo not given),-26,104,2
